# Reference: the supplement of paper PMC6607015
# Where a name gives a salt, the structure may show the parent alone.
# System: HeLa MZ
# Assay: LBPA endosome anti-LBPA integrated intensity (sum per cell), Z-score; higher = more LBPA staining
# Details: compound concentration in added solution (µM; 5 µl added to 20 µl cells): 10; 18 h
# Method in brief: (§1)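 Four 20× images per well were taken of HeLa MZ or A431 cells that had been seeded at 3,500 per well in 20 µl onto 5 µl of 10 µM compound solution in duplicate 384-well imaging plates. Before imaging, cells were incubated 18 h, fixed in 4% PFA and stained with 6C4 anti-LBPA antibody, filipin, propidium iodide and CellTracker green. Values are Z-scores normalised in AcuityXpress from MetaXpress-derived per-cell integrated LBPA or filipin intensity, either whole-cell or within LBPA endosomes.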
row,Compound,LBPA endosome anti-LBPA integrated intensity (z-score)
1,O=C(O)c1cc(=O)c2c(OCC(O)COc3cccc4oc(C(=O)O)cc(=O)c34)cccc2o1 [Cromolyn disodium salt],-0.0857
2,CNCCC(Oc1ccccc1OC)c1ccccc1 (centres undefined) [Nisoxetine hydrochloride],0.75
3,C#C[C@]1(O)CC[C@H]2[C@@H]3CCC4=Cc5oncc5C[C@]4(C)[C@H]3CC[C@@]21C [Danazol],-0.444
4,COc1ccc(-c2cc(=S)ss2)cc1 [Anethole-trithione],-0.179
5,CN(C)CCCC1(c2ccc(F)cc2)OCc2cc(C#N)ccc21 (centres undefined) [Citalopram Hydrobromide],1.58
6,Nc1cc(C(Cl)=C(Cl)Cl)c(S(N)(=O)=O)cc1S(N)(=O)=O [Clorsulon],0.212

# System: A431
# Assay: whole-cell filipin (free cholesterol) integrated intensity, Z-score; higher = more cholesterol staining
# Details: compound concentration in added solution (µM; 5 µl added to 20 µl cells): 10; 18 h
# Method in brief: as §1
row,Compound,whole-cell filipin (z-score)
1,CCN1CCC[C@H]1CNC(=O)c1c(OC)ccc(Br)c1OC [Remoxipride Hydrochloride],-0.41
2,CN(C(=O)C(Cl)Cl)c1ccc(OC(=O)c2ccco2)cc1 [Diloxanide furoate],-0.629
3,CCn1cc(C(=O)O)c(=O)c2ccc(C)nc21 [Nalidixic acid sodium salt],-0.346
4,O=C1CCc2cc(OCCCCc3nnnn3C3CCCCC3)ccc2N1 [Cilostazol],-0.68
5,CNC(=C[N+](=O)[O-])NCCSCc1ccc(CN(C)C)o1 [Ranitidine hydrochloride],-1.03
6,CCc1cccc2c3c([nH]c12)C(CC)(CC(=O)O)OCC3 (centres undefined) [Etodolac],-0.842
7,Nc1c2c(nc3ccccc13)CCCC2 [Tacrine hydrochloride],-0.59
8,CNNCc1ccc(C(=O)NC(C)C)cc1 [Procarbazine hydrochloride],-0.286
9,COCCOC(=O)C1=C(C)NC(C)=C(C(=O)OC(C)C)C1c1cccc([N+](=O)[O-])c1 (centres undefined) [Nimodipine],0.0525
10,NC[C@@H]1O[C@@H](O[C@H]2[C@H](O)[C@@H](O[C@H]3O[C@H](CO)[C@@H](O)[C@H](N)[C@H]3O)[C@H](N)C[C@@H]2N)[C@@H](O)[C@H](O)[C@H]1O [Kanamycin A sulfate],-0.97
11,OC[C@H]1O[C@@H](Oc2ccc(O)cc2)[C@H](O)[C@@H](O)[C@@H]1O [Arbutin],-0.0729
12,CCOC(=O)[C@@](C)(N)Cc1ccc(O)c(O)c1 [Methyldopate hydrochloride],-0.323
13,CC1(C)S[C@@H]2[C@H](NC(=O)[C@H](N)c3ccccc3)C(=O)N2[C@H]1C(=O)O [Ampicillin trihydrate],-0.896
14,Oc1ncnc2[nH]ncc12 [Allopurinol],-0.157
15,CO/N=C(\C(=O)N[C@@H]1C(=O)N2C(C(=O)O)=C(COC(N)=O)CS[C@H]12)c1ccco1 [Cefuroxime sodium salt],-0.402
16,OCCN1CCN(CC/C=C2/c3ccccc3Sc3ccc(Cl)cc32)CC1 [Zuclopenthixol hydrochloride],0.421
17,Cn1nnnc1SCC1=C(C(=O)O)N2C(=O)[C@@H](NC(=O)[C@H](O)c3ccccc3)[C@H]2SC1 [Cefamandole sodium salt],-0.496
18,CC(N/C(=N\C#N)Nc1ccncc1)C(C)(C)C (centres undefined) [Pinacidil],-0.717
19,COc1ccccc1Oc1c(NS(=O)(=O)c2ccc(C(C)(C)C)cc2)nc(-c2ncccn2)nc1OCCO [Bosentan],-0.199
20,CC(C)(O/N=C(\C(=O)N[C@@H]1C(=O)N2C(C(=O)[O-])=C(C[n+]3ccccc3)CS[C@H]12)c1csc(N)n1)C(=O)O [Ceftazidime pentahydrate],-0.451
21,Nc1nc2c(ncn2COC(CO)CO)c(=O)[nH]1 [Ganciclovir],-0.0797
22,CCN(CCCc1ccccc1)CCCc1ccccc1 [Alverine citrate salt],1.13
23,CC(=O)OC(C)C[N+](C)(C)C (centres undefined) [Methacholine chloride],-0.0801
24,C[C@@H](c1ncncc1F)[C@](O)(Cn1cncn1)c1ccc(F)cc1F [Voriconazole],-0.573
25,Nc1nc(F)nc2c1ncn2[C@@H]1O[C@H](CO)[C@@H](O)[C@@H]1O [Fludarabine],0.904
26,Cc1ccc2c(c1)c1c3n2CCNC3CCC1 (centres undefined) [Pirlindole mesylate],0.654
27,O=C(O[C@@H]1C[C@@H]2C[C@H]3C[C@H](C1)N2CC3=O)c1c[nH]c2ccccc12 [Dolasetron mesilate],-0.669
28,COC(=O)C1=C(C)NC(C)=C(C(=O)OCC(C)C)C1c1ccccc1[N+](=O)[O-] (centres undefined) [Nisoldipine],0.622
